An excerpt weighted towards active compounds, which were near 8% of everything screened.
HT1080-NT tox: kills 2HG-producing HT-1080-NT fibrosarcoma cells. HT-1080-NT fibrosarcoma viability, CellTiter-Glo ATP luminescence, 48 h. Potency, µM (highest dose often 46.1 µM), without a hit: at the top dose activity, negative = less viability, hits mostly cytotoxic. hit rate 1.6% among 360,000. AID 686970;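 further: NT is the 2HG producing partner of a matched IDH1 knockdown line; 0% = DMSO-treated cells and -100% = media-only wells without cells; nearly all actives have a fitted effect of over 55% in size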
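Fibrosarcoma NT cells, 750 per well in 5% FBS RPMI, were exposed to compound for 48 hours. Viability: CellTiter-Glo luminescence.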
KB-V1 MDR tox: KB-V1 MDR subline cytotoxicity. KB-V1 MDR cells viability, CellTiter-Glo, 72 h. Potency, µM (titrated, usually from 46.1 µM), actives largely listed as cytotoxic. hit rate 3.4% among 400,000. AID 1347076; further: on the % scale 0 is the no-effect control and ±100 the full control effect; nearly all actives have a fitted effect of over 60% in size
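KB-V1 cells (P-gp-expressing MDR subline of KB-3-1) in phenol-red-free DMEM with 10% FBS were exposed to library compounds over a concentration series for 72 h at 37 degrees C. Viability read by CellTiter-Glo luminescence; concentration-effect curves fitted after normalization.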
HT1080 IDH1KD tx: kills HT-1080 cells with IDH1 knockdown | hit rate 2% among 360,000 | Potency, µM (highest dose often 46.1 µM), without a hit: at the top dose activity, negative = toxicity, actives largely listed as cytotoxic | HT-1080 IDH1 knockdown viability, ATP luminescence, 48 h | AID 686971;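 further: 0% = DMSO wells and -100% = cell-free medium wells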
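Using the IDH1-knockdown HT-1080 line run in the same batch and compound series as the NT line, viability after 48 h at 37 °C was determined by CellTiter-Glo luminescence and expressed as % activity.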
SW480 rereplic: DNA re-replication induction in SW480 cells | Potency, µM (doses to about 46.1 µM), for inactives: top-dose re-replication activation, most hits filed as activators | hit rate 1.8% among 340,000 | AID 624297 | SW480 DNA re-replication, Hoechst DNA content imaging, 48 h; further: % of control where 0% means no effect; nearly all actives have a fitted effect of over 55% in size
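SW480 cells exposed to compounds for 48 hr at 37 C, 5% CO2, then Hoechst-stained 40 min. Nuclear DNA content imaged by fluorescence scanning (405 nm excitation, 500-530 nm emission); re-replication scored as increased high-intensity nuclei.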
KB-3-1 cytotox: KB-3-1 parental cell cytotoxicity | KB-3-1 viability, CellTiter-Glo ATP luminescence, 72 h | Potency, µM (highest dose often 46.1 µM), actives largely listed as cytotoxic | hit rate 1.4% among 400,000 | AID 1347075; further: on the % scale 0 is the no-effect control and ±100 the full control effect; nearly all actives have a fitted effect of over 60% in size
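Cytotoxicity measured as CellTiter-Glo luminescence after 72 h at 37 C. Compound titrations were pinned onto drug-naive KB-3-1 parental adenocarcinoma cells grown in DMEM with 10% FBS, and normalized data fitted to concentration-response curves.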
MCF10A rerep: DNA re-replication induction in MCF 10a cells. AID 624296. MCF 10A DNA re-replication, Hoechst nuclear intensity, 48 h. Potency, µM (titrated, usually from 46.1 µM), without a hit: at the top dose activity, positive = re-replication, most hits filed as activators. hit rate 2.9% among 350,000; further: % of control where 0% means no effect; nearly all actives have a fitted effect of over 50% in size
* hit, by the source's call; i = inactive; ? = inconclusive; · = not tested or not shown. The call rests on the fitted dose curve; in most records, active means well fitted curve in the direction sought with a large enough effect; inconclusive means small, poorly fitted or top-dose-only effect, or another doubt; inactive means no such curve, though single readings can be large; an effect the other way counts as inactive or inconclusive. Potency means the concentration at half of the fitted maximal effect.

SMILES	HT1080-NT tox	KB-V1 MDR tox	HT1080 IDH1KD tx	SW480 rereplic	KB-3-1 cytotox	MCF10A rerep
CCOc1ccc(CNC(=O)Cn2ncc3c(=O)oc4ccc(C)cc4c32)cc1	·	i	·	·	i	·
COc1cc(CNn2c(C)n[nH]c2=S)cc(Cl)c1OCc1ccc(F)cc1	0%	?	14%	-10%	i	-7%
CC12CCC(=O)C=C1CCC1C2C(O)CC2(C)C(c3csc(N)n3)CCC12 (stereo not given)	6.5µM*	?	?	6%	i	?
CN1OC[C@@H]2CN(C(=S)NCCc3ccccc3)[C@H](c3ccc(N4CCCCC4)cc3)C[C@@H]21	10%	i	7%	·	i	·
COc1cc(NC(=O)c2sc3nc(C)nc(N4CCOCC4)c3c2C)cc(OC)c1OC	-12%	23µM*	-24%	11%	i	2%
Cc1nn(Cc2ccccc2)c(C)c1NC(=O)c1cc(-c2ccc3c(c2)OCO3)on1	?	i	-22%	0%	?	9.2µM*
O=[N+]([O-])c1cc(C(F)(F)F)ccc1NCCc1c[nH]c2ccc(O)cc12	13µM*	i	13µM*	13%	i	-8%
c1ccc(Oc2ccc(-c3ccnc4nc(N5CCOCC5)nn34)cc2)cc1	-13%	?	?	16µM*	i	18µM*
CCc1sc(C(=O)NCc2cc(C)n(C)n2)cc1Br	?	i	16µM*	?	i	-2%
Cc1cccc(N(C)S(=O)(=O)c2ccc(-c3cc(C)no3)s2)c1	?	?	0.58µM*	0.82µM*	?	?
CCN(CC)C1CCN(Cc2cn[nH]c2-c2ccc(OC)c(F)c2)C1 (stereo not given)	-4%	i	6%	4.1µM*	i	2%
CCCNC(=O)Cn1nc(-c2ccc(C)cc2)c2cnc3ccc(CC)cc3c21	·	i	·	·	i	·
COc1ccc(NC(=O)Cn2c(=O)n(-c3cccc(C)c3)c(=O)c3c2c2cc(C)ccc2n3C)cc1Cl	·	i	·	·	i	·
Nc1c(C(=O)Nc2cccc(F)c2)c2ccccn2c1C(=O)c1ccccc1	·	i	·	·	i	·
CCOC(=O)Cn1c(=O)n(C2CCCCC2)c2nc(-c3ccc(OC)cc3)nc(C(N)=O)c21	·	i	·	·	?	·
N#C/C(=N\Nc1cccc2ccccc12)c1nnc2n1CCCCC2	-15%	i	-4%	?	i	?
COc1cc(/C=C(/C#N)c2ccccc2)ccc1Oc1ccc([N+](=O)[O-])cn1	?	18µM*	-8%	4%	i	19%
CCC(C)(C)c1nnc(NC(=O)C2CC(=O)N(CCc3ccc(F)cc3)C2)s1 (stereo not given)	3%	i	-10%	-5%	i	-4%
Cc1ccccc1-c1nnc(CN2CCN(c3cccc(C)c3C)CC2)o1	·	i	·	·	i	·
COc1ccc(C2C3=C(CCCC3=O)N(CC(=O)O)C3=C2C(=O)CCC3)cc1Cl	5%	?	-13%	?	i	21µM*
COc1ccc(N2CCN(S(=O)(=O)CCNC(=O)C3CC(=O)N(c4ccccc4)C3)CC2)cc1 (stereo not given)	-1%	i	12%	-12%	?	6%
CC12CCC(C(=O)N/N=C/c3ccc(O)cc3O)(OC1=O)C2(C)C (stereo not given)	-27%	?	?	4.6µM*	?	5%
Cc1ccc2ccc(C(Nc3ccccc3)c3ccc(F)cc3)c(O)c2n1 (stereo not given)	?	?	?	·	i	·
COc1cccc(-c2cc(C(=O)Nc3cccnc3)no2)c1	?	?	12µM*	5%	?	9.2µM*
COc1ccc(CCNC(=O)c2ccc3nc(-c4ccco4)c(-c4ccco4)nc3c2)cc1OC	?	7.3µM*	?	?	?	?

From PubChem BioAssay
